Experiment [1] concerns the target Estrogen receptor (Homo sapiens) (UniProt P03372). Nature of the experiment: CCTE_Deisenroth_AIME_96WELL_LUC_Active: CCTE's 96-well Estrogen Receptor Transactivation Assay with AIME metabolic competence (ERTA luciferase; metabolism positive), Deisenroth Lab (AID 2284023; active = hit-call score of the fitted dose curve at least 0.9, where 1 is the maximum). The method in brief:
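Metabolism-positive mode: induced rat hepatic S9 in alginate microspheres conditions test solutions (0.002 - 200 uM, 10 points) for 2 hours. VM7Luc4E2 ER luciferase reporter cells then exposed 24 h; positive-direction fit against 17beta-estradiol, n=4 typical.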

The target is the same in experiment [2]. Nature of the experiment: CCTE_Deisenroth_AIME_96WELL_LUC_Inactive: CCTE's 96-well Estrogen Receptor Transactivation Assay without AIME metabolic competence (ERTA luciferase; metabolism negative), Deisenroth Lab (AID 2284025; active = hit-call score of the fitted dose curve at least 0.9, where 1 is the maximum). A digest of the protocol: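 Metabolism-negative arm: chemicals (0.002–200 uM, 10 points) incubated 2 h with alginate-water microspheres, then medium moved onto VM7Luc4E2 cells for 24 h luciferase read-out. Positive direction vs 17beta-estradiol; n≥4 experiments.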

Experiment [3] is described as follows: CCTE_Deisenroth_AIME_96WELL_CTox_Active: Cytotoxicity Assessment (CTOX) in CCTE's 96-well Estrogen Receptor Transactivation Assay with AIME metabolic competence (metabolism positive), Deisenroth Lab (AID 2284028; active = hit-call score of the fitted dose curve at least 0.9, where 1 is the maximum). A digest of the protocol: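 Cytotoxicity in VM7Luc4E2 breast cells after 24 h exposure to medium from a 2 h metabolic pre-incubation with induced rat hepatic S9 in alginate microspheres; fluorescent live-cell protease readout, 10-point series 0.002–200 uM, n=4.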

Experiment [4] in a line: CCTE_Deisenroth_AIME_96WELL_CTox_Inactive: Cytotoxicity Assessment (CTOX) in CCTE's 96-well Estrogen Receptor Transactivation Assay without AIME metabolic competence (metabolism negative), Deisenroth Lab (AID 2284029; active = hit-call score of the fitted dose curve at least 0.9, where 1 is the maximum). The method in brief: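 Metabolism-negative mode: alginate-water lids without rat S9, 2 h pre-incubation of 10-point series (0.002 - 200 uM). Conditioned medium on VM7Luc4E2 cells 24 h; loss of fluorescent live-cell protease signal marks cytotoxicity.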

Experiment [5] is described as follows: CCTE_Shafer_MEA_acute_burst_number: CCTE's Neural Acute Assay for Single-Electrode Bursts, Shafer Lab (AID 2284013). A digest of the protocol:
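Burst totals were derived with adaptive spike detection (8x rms threshold) on filtered signals from rat cortical cultures; change relative to pre-treatment baseline after 40-min compound exposure (0.03-40 uM) was fitted in the negative direction against DMSO.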

Experiment [6] can be described thus: CCTE_Shafer_MEA_acute_per_burst_spike_number_mean: CCTE's Neural Acute Assay for Average Number of Spikes Per Burst, Shafer Lab (AID 2284015).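 Also: hits are decreases in mean spikes per burst versus baseline.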 A digest of the protocol: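 Rat primary cortical neurons on 48-well MEAs (DIV 13 or 15) were treated with 0.03-40 uM compound at 37 C. Mean spikes per burst over 40 min were recorded before and after exposure and expressed as percent change from baseline, relative to DMSO.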

Experiment [7] can be described thus: CCTE_Shafer_MEA_acute_burst_percentage_mean: CCTE's Neural Acute Assay for Percentage of Spikes in a Burst, Shafer Lab (AID 2284017).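 As to AC50: curve fitted for loss of signal so potency reflects decreased burst percentage.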 A digest of the protocol:
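Primary rat cortical neurons on 48-well MEA plates, treated on DIV 13 or 15 at 0.03-40 uM. Spikes detected at 8x rms noise at 37C; percent change from 40-min baseline to 40-min post-dose recording, fitted versus DMSO.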

A short description of experiment [8]: CCTE_Shafer_MEA_acute_burst_percentage_std: CCTE's Neural Acute Assay for Standard Deviation of Burst Percentage, Shafer Lab (AID 2284018).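 Also: fitted in the negative direction so actives lower burst percentage SD.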 A digest of the protocol: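 Primary rat cortical neurons on 16-electrode MEA wells were recorded 40 min at baseline (DIV 13 or 15), then 40 min after compound (0.03-40 uM), at 37 C. Well value is SD across electrodes of spikes-in-bursts/total spikes; endpoint is percent change, DMSO-referenced.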

A short description of experiment [9]: CCTE_Shafer_MEA_acute_per_network_burst_spike_number_mean: CCTE's Neural Acute Assay for Average Number of Spikes in a Network Burst, Shafer Lab (AID 2284019).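 As to AC50: curve fitted for loss of signal so actives reduce spikes per network burst.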 The method in brief:
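Acute exposure of rat primary cortical networks (DIV 13/15) on MEAs; adaptive spike detection at 8x rms noise, 37 C. Percent change in spikes per network burst after 40 min with compound (0.03-40 uM), negative direction vs DMSO.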

Experiment [10] can be described thus: CCTE_Shafer_MEA_acute_per_network_burst_spike_number_std: CCTE's Neural Acute Assay for Standard Deviation of Number of Spikes in a Network Burst, Shafer Lab (AID 2284020).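 Also: fitted for decrease in spike-number SD versus DMSO so actives lower it.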 The method in brief: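 Acute MEA exposure, rat cortical neurons, 0.03-40 uM. Per-well % change versus own baseline; DMSO as negative control.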
The nature of experiment [11]: CCTE_Shafer_MEA_acute_per_network_burst_electrodes_number_mean: CCTE's Neural Acute Assay for Mean Number of Electrodes in a Network Burst, Shafer Lab (AID 2284021).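 Also: curves fitted for decreases only so hits reduce electrodes per burst.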 A digest of the protocol:
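Readout: % change in mean electrodes active per network burst, post- vs pre-treatment, each well. Spikes detected at 8x rms noise after 300-5000 Hz band-pass; rat cortical cultures, DIV 13/15, compounds 0.03-40 uM, DMSO baseline.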

Experiment [12] can be described thus: CCTE_Shafer_MEA_acute_network_burst_percentage: CCTE's Neural Acute Assay for Percentage of Network Bursts, Shafer Lab (AID 2284022).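 Also: curves fitted for loss so actives lower network burst percentage.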 The method in brief:
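Rat cortical cultures, DIV 13/15; 20 min equilibration, 40 min baseline, compound 0.03-40 uM, 40 min recording, 37 C. Spikes: 300-5000 Hz band-pass, threshold 8x rms noise. Readout: % change in network-burst spike fraction; loss direction vs DMSO.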

The nature of experiment [13]: CCTE_Shafer_MEA_acute_cross_correlation_area: CCTE's Neural Acute Assay for Area of Cross Correlation, Shafer Lab (AID 2284024).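 Also: area under pooled inter-electrode spike cross-correlation near zero lag as percent change from own baseline; curves fitted for loss of cross-correlation area so actives lower synchrony.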 The method in brief:
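Rat cortical cultures, DIV 13/15, MEA; spikes detected at 8x rms noise (300-5000 Hz band-pass). Compound 0.03-40 uM, ≥3 wells each. Readout: % change in pooled inter-electrode cross-correlation area vs own baseline; DMSO negative control.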

A short description of experiment [14]: CCTE_Shafer_MEA_acute_synchrony_index: CCTE's Neural Acute Assay for Synchrony, Shafer Lab (AID 2284027).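 Also: network synchrony index of spontaneous spiking in primary rat cortical neurons on MEAs; fitted for loss of signal so actives lower synchrony relative to DMSO.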 The method in brief:
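Plates equilibrated 20 min at 37 C, baseline recorded 40 min, compound (0.03-40 uM) added, then 40 min more recorded. Cells: primary rat cortical neurons, DIV 13 or 15. Per-well synchrony index change analysed in negative direction against DMSO.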

The nature of experiment [15]: CCTE_Shafer_MEA_dev_firing_rate_mean: CCTE's Neural Network Formation Assay for Mean Firing Rate, Shafer Lab (AID 2284031).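 As to AC50: curve fitted for loss of firing so AC50 reflects decreased mean firing rate.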 The method in brief: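 Steps: seed rat cortical cells (1.5 x 10^5/well) with laminin on PEI-coated MEA; dose day 0; record DIV 5/7/9/12, full media and compound exchange after DIV 5 and 9 recordings; compute well-mean firing rate AUC.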
Experiment [16] can be described thus: CCTE_Shafer_MEA_dev_per_burst_spike_percent: CCTE's Neural Network Formation Assay for Percent of Spikes in a Burst, Shafer Lab (AID 2284032).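 As to AC50: fitted as a decrease in burst spike percentage below DMSO baseline.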 The method in brief:
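Value is trapezoidal AUC over recordings on days 5, 7, 9 and 12 of the well-mean fraction of spikes falling in single-electrode bursts; rat cortical cultures exposed continuously from plating, treatment renewed DIV 5 and 9, fitted downward against DMSO.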

Experiment [17] can be described thus: CCTE_Deisenroth_AIME_384WELL_CTox_Active: Cytotoxicity Assessment (CTOX) in CCTE's 384-well Estrogen Receptor Transactivation Assay with AIME metabolic competence (metabolism positive), Deisenroth Lab (AID 2284037; active = hit-call score of the fitted dose curve at least 0.9, where 1 is the maximum;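 also: chemicals first conditioned 2 h by alginate-bound induced rat liver S9 before cells; activity means signal loss indicating cell death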). A digest of the protocol: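 VM7Luc4E2 breast cells received medium pre-incubated 2 h with chemical over alginate microspheres holding induced male Sprague Dawley rat liver S9; viability read 24 h later by protease-substrate fluorescence. Loss of signal, bidirectional fit, 0.002–200 uM.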

Experiment [18] is described as follows: CCTE_Deisenroth_AIME_384WELL_CTox_Inactive: Cytotoxicity Assessment (CTOX) in CCTE's 384-well Estrogen Receptor Transactivation Assay without AIME metabolic competence (metabolism negative), Deisenroth Lab (AID 2284039; active = hit-call score of the fitted dose curve at least 0.9, where 1 is the maximum;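 also: cell viability via live-cell protease substrate cleaved to fluorescent probe; cells exposed 24 h to medium preincubated 2 h with alginate-water beads without S9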). A digest of the protocol:
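VM7Luc4E2 cells, metabolism-negative arm: test chemicals (0.002–200 uM, 10 points) pre-incubated 2 h with alginate-water microspheres, then medium transferred to cells for 24 h. Viability read as protease-substrate cleavage to fluorescent probe; loss-of-signal, bidirectional fitting.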

Records with an inconclusive call do not appear. Activity calls are given as the source filed them. The calls were made as follows, unless noted: active = hit-call score of the fitted dose curve at least 0.9, where 1 is the maximum; inactive = score below 0.9.

Chain of Estrogen receptor (Homo sapiens) (P03372 whole entry, looked up): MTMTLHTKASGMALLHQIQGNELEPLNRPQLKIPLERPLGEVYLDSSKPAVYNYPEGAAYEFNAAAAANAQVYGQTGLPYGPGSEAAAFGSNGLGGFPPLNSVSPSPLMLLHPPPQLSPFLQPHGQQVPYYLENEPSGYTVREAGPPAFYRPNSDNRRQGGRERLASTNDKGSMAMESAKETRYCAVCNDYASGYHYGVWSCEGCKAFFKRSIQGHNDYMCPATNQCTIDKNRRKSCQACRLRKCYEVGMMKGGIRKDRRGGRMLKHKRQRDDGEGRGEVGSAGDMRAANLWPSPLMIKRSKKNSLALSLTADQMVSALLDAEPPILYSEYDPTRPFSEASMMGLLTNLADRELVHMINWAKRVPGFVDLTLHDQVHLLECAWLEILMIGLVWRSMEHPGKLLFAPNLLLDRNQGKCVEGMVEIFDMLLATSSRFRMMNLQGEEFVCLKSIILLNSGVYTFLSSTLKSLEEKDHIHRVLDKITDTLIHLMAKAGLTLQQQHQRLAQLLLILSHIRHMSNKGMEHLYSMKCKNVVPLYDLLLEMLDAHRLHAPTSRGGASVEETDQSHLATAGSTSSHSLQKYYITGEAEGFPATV

Broadly, the AC50 is the midpoint of the concentration-response curve, whichever way the signal moves. Turning to `O=C(OC1CCCCC1)c1ccccc1C(=O)OC1CCCCC1`, the AC50 in experiment [1] was 20500 nM (active); in experiment [2], 10100 nM (active). Besides, the compound was classed as inactive in experiment [3] and in [4].

Turning to `O=C(O)C(F)(F)C(F)(F)C(F)(F)C(F)(F)C(F)(F)C(F)(F)C(F)(F)C(F)(F)C(F)(F)C(F)(F)F`, the outcome in experiment [5], in experiment [7], in experiment [8], in experiment [9], in experiment [10] and in experiment [11] was inactive. For the same compound, the call in experiment [12], in [13], in experiment [14], in [15] and in experiment [16] was inactive. The AC50 in experiment [6] is 5970 nM (active).

In the case of `C=C(C)C(=O)[O][Sn]([CH2]CCC)([CH2]CCC)[CH2]CCC`, the half-maximal activity concentration (AC50) was 11.8 nM (active) in experiment [5]; 83.3 nM (active) in [7]; 20000 nM (active) in experiment [8]; 93.3 nM (active) in experiment [10]; 2810 nM (active) in experiment [11]; 205 nM (active) in experiment [12]. The AC50 in experiment [13] is 10.8 nM (active); in experiment [14], 116 nM (active); in experiment [15], 4.31 nM (active); in experiment [16], 38.9 nM (active). The compound was called inactive in experiment [6] and in experiment [9].

With `CC(=O)OC(c1ccccc1)C(Cl)(Cl)Cl` (stereo unspecified), the outcome in experiment [5], in [6], in experiment [8], in experiment [9], in experiment [10] and in experiment [11] was inactive. For the same compound, the outcome in [12] and in [13] was inactive. In addition, the values for the AC50 in experiment [7] and in experiment [14] were 15000 nM (active) and 26700 nM (active), respectively.

As to `C=CC#N`, the call in experiment [1] and in experiment [2] was inactive.

In the case of `CC(=O)[O][Hg][c]1ccccc1`, the AC50 in experiment [5] is 910 nM (active); in experiment [7] it was 1130 nM (active); in experiment [9], 331 nM (active); in experiment [10], 844 nM (active); in [11] it was 561 nM (active); in [12] it was 1300 nM (active). Also, the concentration at half-maximal activity (AC50) was 713 nM (active) in [13]; 2020 nM (active) in experiment [14]; 5.54 nM (active) in experiment [15]; 11.4 nM (active) in experiment [16]; 66100 nM (active) in experiment [17]; 46300 nM (active) in experiment [18]. Moreover, the call in [6] and in [8] was inactive.

With `COC(=O)Cc1ccccc1`, the outcome in [5], in experiment [6], in experiment [7], in experiment [8], in experiment [9] and in experiment [10] was inactive. In addition, the outcome in [11], in experiment [12], in experiment [13] and in experiment [14] was inactive.

On to `ClC1(Cl)C2(Cl)C3(Cl)C4(Cl)C(Cl)(Cl)C5(Cl)C3(Cl)C1(Cl)C5(Cl)C24Cl` (stereo unspecified), for which the compound was called inactive in experiment [5], in experiment [6], in [7], in experiment [8], in experiment [9] and in [10]. Besides, the compound was classed as inactive in [11], in experiment [12], in experiment [13], in experiment [14] and in [15]. The AC50 in experiment [16] is 3900 nM (active).

The record behind these values is PubChem BioAssay (EPA / NIEHS).
